In publication PMC7822874, “Chemoprotective antimalarials identified through quantitative high-throughput screening of Plasmodium blood and liver stage parasites” (Scientific Reports, 2021):
Where two headings read alike, the source gives them in different places.

System: P. berghei-ANKA-GFP-LucCON liver stage parasites in HepG2-A16-CD81EGFP cells
Conditions: 48 h

COc1ccc(OCCn2cc(C(=O)c3ccco3)c3ccccc32)cc1 [NCGC00101886]
% viability (1 µM): 1.363
% viability (3 µM): 1.13

COc1cccc(OCCn2cc(C(=O)c3ccco3)c3ccccc32)c1 [MLS000050800]
% viability (3 µM): 1.234
